Source: PubChem BioAssay (NCI)
The panel holds about 79,000 compounds, 15% with a hit somewhere; the sample as a whole holds those more often. A number with no mark means an inactive call. Cut-off read from the data, not from the text of the source: active = growth inhibition above about 70%; inactive = the rest. Where a SMILES comes first, the peptide text is derived from it. The star is where a group is joined. Cbz = O=C(OCc1ccccc1)*

assay: NCI Yeast Anticancer Drug Screen. Data for the cln2 rad14 strain (AID 165);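 note: 0% = growth equal to vehicle treated cultures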; settings: S. cerevisiae cln2 rad14 strain, at 50.0 µM, hits give high values
Outline: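 Each compound was tested on cln2 rad14 yeast. Inhibition of growth was calculated against vehicle-exposed controls.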

SMILES	growth inhibition
COc1ccc(C2CC(c3cc(C)ccc3O)=NC(N)=N2)cc1 (stereo not drawn)	13.2%
CC(=O)Nc1cccc(/C=C/c2ccc([N+](=O)[O-])cc2)c1	32.5%
O=C1OCCC1=P(c1ccccc1)(c1ccccc1)c1ccccc1	9.45%
O/N=C/c1nc2ccccc2s1	-55.6%
Cc1ccc(S(=O)(=O)Nc2ccccc2-c2nc3c(Cl)ccc(Cl)c3c(=O)o2)cc1	-10.3%
Cc1cccc(NC(=O)O/N=C(\Cl)C(C)C)c1	0.4%
CC(C)(C)C(=O)/C=C/c1ccc(Oc2ccccc2)cc1	-15.6%
C=Cc1ccc(C)[n+](C[Si](C)(C)O[Si](C)(C)C)c1	19.4%
CCOC(=O)CCC(NC(=O)C(CCC(=O)O)NC(=O)OCc1ccccc1)C(=O)OCC (stereo not drawn) (Cbz-Glu-Glu(OEt)-OEt; configuration not given here)	-13.4%
COC(=O)C(=O)C1CCc2c(ccc3c2CCCC3)C1 (stereo not drawn)	-8.8%
CC(=O)OCCOCNC(=S)N/N=C/c1ccc([N+](=O)[O-])s1	32.5%
Nc1cccc2ncccc12	-30%
COC(=O)C(C)NC(=O)C(C)NC(=O)c1cc(OC)c(OC)c(OC)c1 (stereo not drawn)	17.1%
Clc1ccc(C2ON=C(c3ccccc3)N2C23CC4CC(CC(C4)C2)C3)cc1 (stereo not drawn)	-0.3%
O=C(CCc1n[nH]c(=S)o1)Nc1ccccc1	15.8%
CC(=O)c1cc(C(C)=O)c(CC(=O)C(=O)Nc2cccc(C)c2C)nc1CC(=O)C(=O)Nc1cccc(C)c1C	-19.2%
CCCCC(CC)C1OCCS1 (stereo not drawn)	1.9%
CN1CCN(c2nc3c(c(=O)n(C)c(=O)n3C)n2C)CC1	-6.1%
O=C1C(=O)N(c2cc(Cl)ccc2Cl)C(=O)C(=O)C1c1nc2ccccc2s1	-18.8%
O=C1NC(c2ccccc2Cl)Nc2ccccc21 (stereo not drawn)	-32.1%
Nc1nc2c(c(=O)[nH]1)CN(CCCN1CCOCC1)CN2	68%
CCCCCCCCCCCCCCCCC(NC(C)=O)(C(=O)OCC)C(=O)OCC	30.2%
Nc1ccc2c(c1)NCC2	12.1%
